Measurements as given in PubChem BioAssay (Tox21).
“And” between values parts separate entries of the source, which are not always exact repeats. Equal entries are not always repeated. Results filed as inconclusive are left out. A call without a number means that no potency is given here. A structure can be active in one record and inactive in another. The source made the active and inactive calls. Calls come from the whole dose curve; as a rule, active = well fitted curve in the direction sought with a large enough effect in the repeat runs; inconclusive = weak or mixed curves; inactive = no such curve, though single readings can be large; an effect the other way counts as inactive or inconclusive.

Assays:
[1] = A CellTox Green Cytotoxicity Assay to monitor cytotoxicity in HEK293 cells - 40 hour (AID 1224871); note: nearly all actives have a fitted effect of over 45% in size; note: potency is the fitted concentration of half-maximal effect
Method in brief: (§1)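 Real-time, in one plate: 600 HEK293 cells/well with dead-cell DNA dye, pinned compound after 5 h, 37 C incubation over 40 h; viable cells give no appreciable fluorescence.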

[2] = qHTS RealTime-Glo MT Cell Viability Assay in HEK293 cells - 16 hour (AID 1224872); note: nearly all actives have a fitted effect of over 50% in size; note: potency is the fitted concentration of half-maximal effect
Method in brief: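 Reads taken at 0, 8, 16, 24, 32 and 40 h from the same wells. HEK293 cells (600/well) carried RealTime-Glo reagents from seeding, with compound added after a 5 h settle at 37 C.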

[3] = qHTS RealTime-Glo MT Cell Viability Assay in HEK293 cells - 40 hour (AID 1224874); details: RealTime-Glo luminescence; max response: stronger effect = lower value; note: nearly all actives have a fitted effect of over 50% in size; note: potency is the fitted concentration of half-maximal effect
Method in brief: (§2)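 Kinetic, non-lysing viability readout. Seed HEK293 (600/well) with reagent, incubate 5 h at 37 C/5% CO2, pin 23 nL compound in DMSO, incubate at 37 C, read luminescence at 0, 8, 16, 24, 32, 40 h.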

[4] = A CellTox Green Cytotoxicity Assay to monitor cytotoxicity in HEK293 cells - 24 hour (AID 1224875); note: nearly all actives have a fitted effect of over 45% in size; note: potency is the fitted concentration of half-maximal effect
Method in brief: as §1

[5] = A CellTox Green Cytotoxicity Assay to monitor cytotoxicity in HepG2 cells - 16 hour (AID 1224876); note: nearly all actives have a fitted effect of over 45% in size; note: potency is the fitted concentration of half-maximal effect
Method in brief: (§3)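 Cytotoxicity was tracked as dead-cell DNA fluorescence in HepG2 cells treated with test compounds at 37 C; each time-point value comes from one kinetic series spanning 0, 8, 16, 24, 32 and 40 h.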

[6] = qHTS RealTime-Glo MT Cell Viability Assay in HepG2 cells - 32 hour (AID 1224877); note: nearly all actives have a fitted effect of over 55% in size
Method in brief: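 HepG2 suspension premixed with RealTime-Glo reagents is plated at 600 cells per well and left 5 h at 37 C/5% CO2. Compounds in DMSO then go in, and bioluminescence reflecting viable cell number is recorded over 40 h.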

[7] = A CellTox Green Cytotoxicity Assay to monitor cytotoxicity in HepG2 cells - 40 hour (AID 1224879); note: nearly all actives have a fitted effect of over 40% in size; note: potency is the fitted concentration of half-maximal effect
Method in brief: as §3

[8] = qHTS RealTime-Glo MT Cell Viability Assay in HEK293 cells - 0 hour (AID 1224880); note: nearly all actives have a fitted effect of over 45% in size; note: potency is the fitted concentration of half-maximal effect
Method in brief: as §2

[9] = A CellTox Green Cytotoxicity Assay to monitor cytotoxicity in HepG2 cells - 24 hour (AID 1224878); note: nearly all actives have a fitted effect of over 45% in size; note: potency is the fitted concentration of half-maximal effect
Method in brief: as §3

[10] = qHTS RealTime-Glo MT Cell Viability Assay in HepG2 cells - 8 hour (AID 1224873); note: nearly all actives have a fitted effect of over 55% in size
Method in brief: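 Real-time viability: cells seeded at 600 per well together with NanoLuc and cell-permeant prosubstrate, compounds added after 5 h incubation. Luminescence tracked at 0, 8, 16, 24, 32 and 40 h of exposure.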

SMILES | Potency [1] | Potency [2] | max response [3] | Potency [4] | Potency [5] | Potency [6] | Potency [7] | Potency [8] | Potency [3] | Potency [9] | Potency [10]
OCCNCCO | inactive | inactive | 4.46% (inactive) and 5.31% (inactive) | inactive | inactive | inactive | inactive | inactive | – | – | –
Brc1nc2ccccc2s1 | inactive | inactive | 0.941% (inactive) and 3.88% (inactive) | inactive | – | – | inactive | inactive | – | – | –
CC(=O)O[C@]1(C(C)=O)CC[C@H]2[C@@H]3C=C(C)C4=CC(=O)CC[C@]4(C)[C@H]3CC[C@@]21C | inactive | – | – | inactive | inactive | inactive | inactive | 5.49 µM (active) and 2.68 µM (active) | 19.5 µM (active) and 10.7 µM (active) | – | –
CN(Cc1cnc2nc(N)nc(N)c2n1)c1ccc(C(=O)N[C@@H](CCC(=O)O)C(=O)O)cc1 | inactive | inactive | – | inactive | – | inactive | inactive | inactive | 49 nM (active) and 53.5 nM (active) | – | –
Oc1ccc(C(c2ccc(O)cc2)C(Cl)(Cl)Cl)cc1 | inactive | – | – | inactive | inactive | inactive | inactive | inactive | 34.5 µM (active) | inactive | –
COc1ccc(-c2coc3cc(O)cc(O)c3c2=O)cc1 | inactive | – | – | inactive | – | – | 55.4 µM (active) | inactive | 49.4 µM (active) | – | inactive
CC(C)(Oc1ccc(Cl)cc1)C(=O)O | inactive | inactive | 6.25% (inactive) and 5.25% (inactive) | inactive | – | inactive | inactive | inactive | – | inactive | –
C[C@]12CC[C@@H]3c4ccc(O)cc4CC[C@H]3[C@@H]1CC[C@H]2O | inactive | – | – | inactive | – | inactive | 9.94 µM (active) and 34.7 µM (active) | inactive | 5.59 µM (active) and 15.5 µM (active) | – | inactive
C=C1C[C@H]2[C@@H]3C=C(C)C4=CC(=O)CC[C@]4(C)[C@H]3CC[C@]2(C)[C@@]1(OC(C)=O)C(C)=O | inactive | – | – | inactive | inactive | – | inactive | – | – | inactive | –
O=C(O)CCCCCCCCCCCC(=O)O | 27.1 µM (active) and inactive | inactive | 7.31% (inactive) | inactive | – | – | 48.2 µM (active) and inactive | inactive | – | – | –
C[C@]12CC[C@@H]3c4ccc(O)cc4CC[C@H]3[C@@H]1CC[C@@H]2O | inactive | – | – | inactive | inactive | inactive | 34.6 µM (active) | inactive | 17.3 µM (active) and 21.9 µM (active) | – | inactive
COC(=O)C(C)Oc1ccc(Oc2ncc(C(F)(F)F)cc2Cl)cc1 (centres undefined) | inactive | – | -25% (inactive) | inactive | inactive | inactive | inactive | inactive | – | inactive | inactive
Cc1ccc(S(=O)(=O)NCl)cc1 | inactive | inactive | 4.42% (inactive) and 3.53% (inactive) | inactive | inactive | inactive | inactive | inactive | – | – | –
CCCCCCCCCCC(CO)CCCCCCCC (centres undefined) | inactive | inactive | 5.36% (inactive) and 2.58% (inactive) | inactive | inactive | – | inactive | inactive | – | inactive | –
CCc1cccc2c3c([nH]c12)C(CC)(CC(=O)O)OCC3 (centres undefined) | inactive | inactive | 0.853% (inactive) and 0.265% (inactive) | inactive | inactive | inactive | inactive | inactive | – | – | –
Nc1ccc(N)c(Cl)c1 | inactive and 38.9 µM (active) | 48.9 µM (active) | -27.4% (inactive) and -12.8% (inactive) | – | – | – | inactive and 43.6 µM (active) | inactive | – | – | –
C=C[C@@]1(C)CC(=O)[C@]2(O)[C@@]3(C)[C@@H](O)CCC(C)(C)[C@@H]3[C@H](O)[C@H](OC(C)=O)[C@@]2(C)O1 | inactive | inactive | -11.8% (inactive) | inactive | inactive | – | inactive | inactive | – | inactive | –
CC(=O)O[C@]1(C(C)=O)CC[C@H]2[C@@H]3C=C(Cl)C4=CC(=O)CC[C@]4(C)[C@H]3CC[C@@]21C | inactive | 21.8 µM (active) | – | inactive | inactive | – | inactive | 2.18 µM (active) and 1.69 µM (active) | 21.8 µM (active) and 10.7 µM (active) | inactive | –
CCCCCC1C(=O)CCC1CC(=O)OC (centres undefined) | inactive | inactive | 0.863% (inactive) and -10.7% (inactive) | inactive | – | inactive | inactive | inactive | – | inactive | –
ClC/C=C/CCl | inactive | inactive | 18.6% (inactive) and 9.13% (inactive) | inactive | – | – | inactive | inactive | – | inactive | –

SMILES | Potency [1] | Potency [2] | max response [3] | Potency [4] | Potency [5] | Potency [6] | Potency [7] | Potency [8] | Potency [3] | Potency [9] | Potency [10]
Nc1cc([N+](=O)[O-])ccc1C(=O)O | inactive | inactive | 9.73% (inactive) and 6.1% (inactive) | inactive | – | inactive | inactive | inactive | – | inactive | –
C1CN(SSN2CCOCC2)CCO1 | 54.4 µM (active) and inactive | inactive | -14.4% (inactive) | – | inactive | inactive | inactive | inactive | – | inactive | –
C[C@]12C=CC(=O)C=C1CC[C@H]1[C@@H]3C[C@@H](O)[C@](O)(C(=O)CO)[C@@]3(C)C[C@H](O)[C@@]12F | inactive | inactive | 1.25% (inactive) and 4.53% (inactive) | inactive | – | – | inactive | inactive | – | – | –
c1ccc2c(c1)ccc1ncccc12 | inactive | inactive | -12% (inactive) and -17.1% (inactive) | inactive | – | inactive | inactive | inactive | – | inactive | –
CC(C)[N+](C)(CCOC(=O)C1c2ccccc2Oc2ccccc21)C(C)C | inactive | inactive | -23.6% (inactive) and -15.1% (inactive) | inactive | inactive | – | inactive | inactive | – | inactive | –
CC1=CC(C)(C)Nc2ccccc21 | – | inactive | 5.64% (inactive) and -19.8% (inactive) | inactive | inactive | inactive | inactive | inactive | – | – | inactive
C=CC(=O)OCCCC | inactive | inactive | 6.68% (inactive) and 3.94% (inactive) | inactive | inactive | – | inactive | inactive | – | – | –
NCCOCCO | inactive | inactive | 6.45% (inactive) and 5.26% (inactive) | inactive | inactive | – | inactive | inactive | – | inactive | –
CN1CCOCC1 | inactive | inactive | 8.86% (inactive) and 4.46% (inactive) | inactive | – | inactive | inactive | inactive | – | inactive | –
Nc1ccc2c(c1)C(=O)c1ccccc1C2=O | 30.3 µM (active) and inactive | inactive | -23.1% (inactive) and -12.6% (inactive) | inactive | – | inactive | inactive | inactive | – | inactive | –
CC1(C)NC(=O)N(c2ccc([N+](=O)[O-])c(C(F)(F)F)c2)C1=O | inactive | – | – | inactive | – | inactive | inactive | inactive | 24.5 µM (active) | inactive | –
C=C[C@H]1CN2CC[C@H]1C[C@@H]2[C@@H](O)c1ccnc2ccc(OC)cc12 | inactive | 42.9 µM (active) | – | inactive | – | inactive | inactive | inactive | 48.2 µM (active) | inactive | –
c1ccc2c(c1)[nH]c1ccccc12 | inactive | inactive | -8.89% (inactive) | inactive | inactive | – | – | inactive | – | inactive | –
COc1cc([C@H]2Oc3cc([C@H]4Oc5cc(O)cc(O)c5C(=O)[C@@H]4O)ccc3O[C@@H]2CO)ccc1O | inactive and 16.9 µM (active) | inactive | -16.5% (inactive) | – | inactive and 21.3 µM (active) | inactive | inactive and 21.3 µM (active) | inactive | – | – | –
Cc1ccc(N)c([N+](=O)[O-])c1 | inactive | inactive | 2.67% (inactive) and 2.77% (inactive) | inactive | – | inactive | inactive | inactive | – | – | –
CC(=O)[C@H]1CC[C@H]2[C@@H]3CC=C4C[C@@H](O)CC[C@]4(C)[C@H]3CC[C@]12C | inactive | inactive | -23.7% (inactive) | inactive | – | inactive | inactive | inactive | – | inactive | –
Cc1ccc(C(C)(C)C)c(O)c1 | 23.8 µM (active) and 24.5 µM (active) | inactive | -23.8% (inactive) and -20.7% (inactive) | 23.8 µM (active) and 24.5 µM (active) | – | inactive | 34.7 µM (active) | inactive | – | 38.9 µM (active) | –
Cc1ccc(C)c(O)c1 | inactive | inactive | 1.95% (inactive) and 4.96% (inactive) | inactive | – | inactive | inactive | inactive | – | – | –
C=CC(C)(O)CCC=C(C)C (centres undefined) | inactive | inactive | 3.03% (inactive) and 9.35% (inactive) | inactive | inactive | – | inactive | inactive | – | inactive | –
